High-throughput results: PubChem BioAssay, National Center for Advancing Translational Sciences (NCATS)
In the library only some 11% were active in any assay of this set; here they are far more common.
ALDH1A1 inh = qHTS Assay for Inhibitors of Aldehyde Dehydrogenase 1 (ALDH1A1); Aldehyde dehydrogenase 1A1 (Homo sapiens), P00352; Purified ALDH1A1, NADH fluorescence, propionaldehyde substrate; Potency, µM (doses to about 75.3 µM), usual class: inhibitors; AID 1030, 2008; hit rate 7.3% among 220,000
Target sequence (P00352 whole entry, looked up): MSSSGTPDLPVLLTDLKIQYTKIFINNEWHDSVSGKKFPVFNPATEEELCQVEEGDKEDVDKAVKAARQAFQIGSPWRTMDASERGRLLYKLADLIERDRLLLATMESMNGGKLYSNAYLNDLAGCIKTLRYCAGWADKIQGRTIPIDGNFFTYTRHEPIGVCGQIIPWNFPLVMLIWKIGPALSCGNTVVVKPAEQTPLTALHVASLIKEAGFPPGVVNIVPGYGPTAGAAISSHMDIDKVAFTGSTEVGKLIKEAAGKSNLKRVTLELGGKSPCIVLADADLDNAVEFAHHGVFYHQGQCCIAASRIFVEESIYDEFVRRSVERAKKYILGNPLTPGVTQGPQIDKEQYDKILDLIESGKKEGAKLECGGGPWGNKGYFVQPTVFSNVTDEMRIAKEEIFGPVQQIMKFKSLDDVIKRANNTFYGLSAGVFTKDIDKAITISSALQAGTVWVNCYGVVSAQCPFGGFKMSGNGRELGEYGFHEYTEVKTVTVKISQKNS
HPGD inh = qHTS Assay for Inhibitors of HPGD (15-Hydroxyprostaglandin Dehydrogenase); purified HPGD, NADH fluorescence kinetic, PGE2 substrate; Potency, µM, usual class: inhibitors; hit rate 4.3% among 150,000; AID 894, 2007
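20 nM HPGD preincubated 15 min at room temperature with compound in 50 mM Tris-HCl pH 8, 0.01% Tween 20. Started with 1 mM NAD+ and 30 uM prostaglandin E2; NADH fluorescence (360/450 nm) read 5 times over 30-s intervals, last minus first.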
PNC assembly inh = High Content Assay for Compounds that inhibit the Assembly of the Perinucleolar Compartment | PC3M PTB-GFP, PNC prevalence imaging, 16 h; active compounds read low | activity change (PNC), negative = inhibition, % at 10 µM | hit rate 3.1% among 140,000 | AID 2417, 2010;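 active means readout at or below -70, meaning at least 70% loss of cells showing the perinucleolar compartment, a nuclear body marking cancer cells; inconclusive means readout between -30 and a set limit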
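PC3M cells stably expressing PTB-GFP, 750–1000 cells/well, treated 16 h at 37 °C with compound (23 nl of library stock), in duplicate. After paraformaldehyde fixation and Hoechst stain, imaged at 20x; PNC prevalence scored by image analysis.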
Hits are given with their value; - = inactive; ? = inconclusive; . = no result shown; [ ] = another dose, or the depositor's remark. Unless noted, the call rests on the fitted dose curve; in most records, active means well fitted inhibition curve with a large enough effect (not every such curve was filed as active); inconclusive means small, poorly fitted or top-dose-only effect, or another doubt; inactive means no such curve, though single readings can be large or run the other way.

SMILES	ALDH1A1 inh	HPGD inh	PNC assembly inh
COc1ccc(CC(NC(C)=O)C(=O)NC2CCN(c3c(Cc4ccccc4)c(C)nc4ncnn34)CC2)cc1OC (stereo not drawn)	-	?	-
Cc1cccc(C)c1OCC(=O)Nc1ccccc1C(F)(F)F	-	.	.
O=C(Cc1ccccc1)N1CCCC(c2nc(-c3ccc(S(=O)(=O)N4CCCC4)cc3)no2)C1 (stereo not drawn)	?	-	-
Cc1noc(C)c1-c1nc(NC2CCNCC2)c2ccccc2n1	-	.	.
COc1cc(-c2[nH]ncc2CN2CCCC2c2nonc2C)cc(OC)c1OC (stereo not drawn)	-	.	.
CCN(CC)C(=O)CN(C#N)c1nc(OC)nc(N(C)C)n1	-	-	-81.8
Cc1ccc(OC(=O)c2sc3ncn(C)c(=O)c3c2C)cc1	-	.	.
O=C1CSC(=S)N1/N=C/c1ccc(Cl)c([N+](=O)[O-])c1	32µM	.	.
Cc1cc(-c2nnc(SCC(=O)Nc3ccccc3C(F)(F)F)o2)c(C)n1-c1ccccc1	11µM	-	-
CCOC(=O)c1c(C)[nH]c(C(=O)COC(=O)C2(C)CC2(Cl)Cl)c1C (stereo not drawn)	?	-	-
COc1ccc(C(=O)NC(=S)Nc2ccc3c(c2)Cc2ccccc2-3)cc1	10µM	-	?
Cc1cccc(OCc2n[nH]c(=S)o2)c1C	18µM	.	.
COc1cc([N+](=O)[O-])ccc1N1C(=O)C2C3C=CC(C4CC34)C2C1=O (stereo not drawn)	-	.	.
CN(C)Cc1ccccc1-c1cncnc1NC1CC1	-	-	.
O=C(CN(Cc1ccccc1)S(=O)(=O)c1ccccc1)N/N=C/c1ccc([N+](=O)[O-])cc1	-	-	-
CC(=O)OCC(=O)Nc1c(C)cc(C)cc1C	-	.	.
Cc1ccc(F)cc1NC(=O)CN1CCN(c2ccccn2)CC1	-	.	.
COc1cc(C(O)P(=O)(OCCC(C)C)c2ccc(N(C)C)cc2)cc(OC)c1OC (stereo not drawn)	-	.	.
CC1CCN(c2[nH]c(=S)c(C#N)c3c2CCCC3)CC1	10µM	11.2µM	?
O=C(CSc1nnc(-c2ccc3c(c2)OCCO3)o1)N1CCCC1	25µM	-	-
O=C1COc2ccc(C(=O)COC(=O)CNC(=O)c3ccco3)cc2N1	-	.	.
S=C(NCc1cccs1)Nc1ccccc1Cl	-	14µM	-
Oc1ccc(C2CNCCc3c2cc(O)c(O)c3Cl)cc1 (stereo not drawn)	?	-	.
CN(C)CC(C)(C)CNS(=O)(=O)c1ccc(Cl)s1	-	.	.
O=C(COC(=O)c1ccc2c(c1Cl)C(=O)c1ccccc1C2=O)NC1CC1	?	7.9µM	-
SMILES	ALDH1A1 inh	HPGD inh	PNC assembly inh
COc1ccc(C(=O)N2CCC3(CC2)CN(CC(C)C)C3)cc1	-	-	.
COc1cc(CCC(=O)OCC(=O)Nc2ccccc2OC(F)F)cc(OC)c1OC	-	.	.
Cc1cc(OCC(=O)N2CCCC2)cc(C)c1Cl	-	11.2µM	-
N#C/C(=C/c1cn(CC(=O)O)c2ccccc12)C(=O)NCc1ccccc1	-	.	.
Brc1ccc(CSc2nnc(-c3ccccn3)n2Cc2ccco2)cc1	-	-	-
Fc1ccc(C2NC(=S)NC3=C2N2CCC3CC2)cc1 (stereo not drawn)	14µM	-	?
CCN1CCN(CC(=O)N2N=C(c3ccc(OC)cc3)CC2c2ccc(OC)cc2)C(=O)C1=O (stereo not drawn)	-	.	.
COc1ccc(Nc2cc(C)nc3nc(C)nn23)cc1Cl	-	-	-
Cn1c(SCC(=O)NNC(=O)c2ccc(Cl)cc2)nnc1-c1cccnc1	-	.	.
O=C(CC1C(=O)CCCC1=O)c1ccccc1	8.9µM	.	.
Cc1ccc(-c2nc(=S)c3c(n2Cc2ccco2)CCCC3)cc1	13µM	-	-129
O=C(c1cncc(Br)c1)N1CCCc2ccccc21	-	-	-
NNC(=S)Nc1ccccc1Cl	28µM	.	.
CCOc1cc(Cl)c(NC(C)=O)cc1OCC	-	-	-
Cc1ccc(S(=O)(=O)N2CCOCC2)cc1NC(=O)COC(=O)c1cccnc1Cl	-	.	.
CN(C)c1ccc(NC(=O)CSc2nc3ccccc3c(=O)n2C2CCCCC2)cc1	7.08µM	-	-
COc1ccc(CCCc2n[nH]c(=S)o2)cc1C	8.9µM	.	.
CCN(CC)C(=O)CS(=O)(=O)CC(=O)Nc1cc(OCCOC)c(Cl)cc1Cl	-	.	.
COC(=O)c1ccc(C(=O)OC)c(NC(=S)N2CCC(C)CC2)c1	?	-	-
COc1ccc2c(c1)OC(=O)CC2c1ccc2c(c1)OCO2 (stereo not drawn)	?	-	.
CC(=O)C1=C(C)NC(SCC(=O)c2ccc(F)cc2)=C(C#N)C1CC(C)C (stereo not drawn)	-	22.4µM	?
CC(C)(C)C(=O)NC(NC(=S)Nc1sc2c(c1C#N)CCCC2)C(Cl)(Cl)Cl (stereo not drawn)	6.3µM	?	-
N#Cc1ccc(-n2nccc2-c2cnc3n(c2=O)CCS3)cc1	-	-	-
NC(=O)c1c(N)sc2c1CCCCC2	14µM	?	-
CC1(C)Cc2c(sc3[nH]c(=S)[nH]c(=O)c23)CO1	7.9µM	.	.
SMILES	ALDH1A1 inh	HPGD inh	PNC assembly inh
CC1(C)CC2CC(C)(CN2C(=O)COC(=O)CNC(=O)c2ccc(Cl)c(Cl)c2)C1 (stereo not drawn)	?	-	?
O=C(NCCN1C(=O)S/C(=C\c2ccc(F)cc2)C1=O)c1cccc(S(=O)(=O)N2CCOCC2)c1	-	-	-
CC12CCC(C(=O)Nc3ccc(SC(F)F)cc3)(CC1=O)C2(C)C (stereo not drawn)	-	-	-
CC(=O)c1cc(NC(=O)c2ccccc2)c(=O)oc1C	20µM	.	.
CC(=O)c1cn(-c2ccc(Cl)cc2)c(=O)n(Cc2ccc(Br)cc2)c1=O	-	.	.
NC(=O)c1ccc(NC(=O)COC(=O)/C=C/c2cccs2)cc1	-	.	.
CCCC(=O)NC(=S)Nc1ccccc1C(F)(F)F	?	-	-
COC(=O)c1ccc(=O)n(CC(=O)c2ccc(Cl)cc2)c1	-	.	.
COCC(C)Nc1nc(C)c(C(C)=O)s1 (stereo not drawn)	-	.	.
COc1ccc(-n2c(Cc3cccn3C)nnc2SCC(=O)N2CCCc3ccccc32)cc1	?	-	-
CC1=C(C(=O)O)N2C(=O)C(NC(=O)c3ccn(C)n3)C2SC1 (stereo not drawn)	?	-	-
CCOc1c(OC)cccc1C1CC(=O)Nc2cc(OC)c(OC)cc21 (stereo not drawn)	-	-	-
COc1ccc(OC)c(NC(=O)C23CCC(C)(C(=O)C2)C3(C)C)c1 (stereo not drawn)	-	-	-85.5
COc1ccccc1NC(=O)CN1CCN(Cc2ccccc2)CC1	10µM	-	-87
COc1cccc(-n2cnc(=O)c3cccnc32)c1	-	-	-
CC(C)NC(=O)/C(C#N)=C/c1cccc(NC(=O)c2ccccc2Cl)c1	14µM	-	-
N#C/C(=C/c1ccc(N2CCOCC2)o1)C(=O)NC1CCCCC1	6.3µM	.	.
O=C(O)/C(=C\c1ccncc1)c1cccc2ccccc12	-[13.5 µM]	-	.
O=C(Nc1cccc([N+](=O)[O-])c1)Nc1ccc2c(c1)OCCO2	-	.	.
